Screens (PubChem BioAssay)
PostGolgi yeast: growth inhibition of a yeast mutant, post-Golgi transport screen; 98,000 tested, 0.9% active; post-Golgi transport phenotypic cell assay; inhibition, % at 10 µM;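 note: yeast cells grown in 1536-well plates; yeast grown about 18 h at 30C before absorbance read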
CYP2C9 inh: human CYP2C9 inhibition | P11712 | CYP2C9 Supersomes, luciferin-H conversion, luminescence | inhibition, % at 5 µM | 96,000 tested, 20% active | AID 777;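 active = blocking of liver enzyme CYP2C9 beyond about 50% at 5 µM, limit read from the data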
Target sequence (P11712 whole entry, looked up): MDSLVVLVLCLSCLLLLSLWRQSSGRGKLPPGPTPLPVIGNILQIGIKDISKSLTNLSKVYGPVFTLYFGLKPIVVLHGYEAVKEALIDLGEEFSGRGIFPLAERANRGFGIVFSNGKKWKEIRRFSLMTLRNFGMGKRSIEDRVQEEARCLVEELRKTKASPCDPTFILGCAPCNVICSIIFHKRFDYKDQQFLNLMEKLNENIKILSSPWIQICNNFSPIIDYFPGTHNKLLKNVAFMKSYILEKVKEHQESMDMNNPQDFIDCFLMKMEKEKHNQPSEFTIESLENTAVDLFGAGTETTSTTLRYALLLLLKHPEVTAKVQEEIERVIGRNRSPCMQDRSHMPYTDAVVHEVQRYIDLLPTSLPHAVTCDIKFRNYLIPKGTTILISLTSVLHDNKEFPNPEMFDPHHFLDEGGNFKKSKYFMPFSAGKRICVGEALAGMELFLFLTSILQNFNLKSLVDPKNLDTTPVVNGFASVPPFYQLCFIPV
CYP2C9 activ: increases human cytochrome P450 2C9 activity | P11712 | recombinant CYP2C9, luciferin-H conversion, luminescence; hits give high values; factor 1 = untreated enzyme, 0 = blocked | activation factor at 5 µM | 96,000 tested, 1.4% active;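 active = activation factor of 2 or more for CYP2C9 at a 5 µM dose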;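 note: 0 = sulfaphenazole-blocked wells and 1 = vehicle-only wells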
PostGolgi ctrl: inhibits growth of the yeast control strain. efflux-deficient yeast background strain, growth absorbance A615, 16 h. inhibition, % at 10 µM. 98,000 tested, 5% active
CYP2C19 act: cytochrome P450 2C19 (human) activation; recombinant CYP2C19, luciferin-H EGE luminescence; hits give high values; 0 = fully inhibited enzyme, 1 = untreated enzyme; P33261; activation factor at 5 µM; 96,000 tested, under 10 active;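 active = activation factor of at least 2 at 5 µM in the primary screen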;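 note: 0 = wells with 2.5 mM tranylcypromine and 1 = vehicle-only wells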
CYP2C19 inh: inhibitors of human CYP2C19 | CYP2C19 Supersomes, luciferin-H EGE luminescence, 30 min | inhibition, % at 5 µM | 96,000 tested, 21% active;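 active = CYP2C19 inhibition above a set limit at 5 µM in the primary screen, cut at about 50% in these data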;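 note: plate controls were negative control wells for no effect and 2.5 mM tranylcypromine positive control for full effect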
* = called active by the depositor; . = no result shown. In the library only some 32% were active in any assay of this set; here they are far more common. Cut-off read from the data, not from the text of the source, unless noted: active = inhibition above about 30%; inactive = the rest.

SMILES	PostGolgi yeast	CYP2C9 inh	CYP2C9 activ	PostGolgi ctrl	CYP2C19 act	CYP2C19 inh
Cc1cc([N+](=O)[O-])cnc1NC(C)c1ccccc1 (stereo not given)	-10	50	0.5	13	0.4	65*
CC(C)n1c(C(=O)OCC(=O)NCc2ccc3c(c2)OCO3)cc2sccc21	0	86*	0.1	37*	0.6	42
COc1ccc(-n2c(/C=C(\C)O)nc(=O)c3c(C)cc(C)nc32)cc1	2	27	0.7	10	1	5
O=c1[nH]c2cc(Cl)cc(Cl)c2[nH]c1=O	-2	8	0.9	10	0.9	6
Cc1cc(C(=O)Nc2cc(C)n(Cc3ccc(Cl)cc3)n2)no1	-7	.	.	6	.	.
COC(=O)CN(c1ccc(OC)cc1)S(=O)(=O)c1ccc(OC)c(OC)c1	-2	16	0.8	16	0.1	94*
Cc1ccc(OCC(=O)NCc2ccccn2)c(Br)c1	-31	-1	1	7	0.4	61*
Cc1ccc(-c2nnc(SCC(=O)N3CCOCC3)nc2-c2ccc(C)cc2)cc1	-9	33	0.7	-3	0.9	14
CS(=O)(=O)c1ccc2nc(NC(NC(=O)c3ccco3)(C(F)(F)F)C(F)(F)F)sc2c1	3	99*	0	11	0.5	50*
CCn1cc(/C=N\NC(=O)c2ccc3c(c2)c(C)c(C)n3Cc2ccccc2)c(C)n1	-8	9	0.9	23	0.3	73*
CN1CCN(C(=O)CCCOc2cc(=O)n(C)c3ccccc23)CC1	-5	12	0.9	2	1	-1
CCOCCc1nnc(NC(=O)CSc2ccccc2)s1	8	15	0.9	0	0.8	19
CCOC(=O)/C=C1\SCC(=O)N1CCOc1cccc(Br)c1	4	80*	0.2	19	0.2	82*
CC(=O)c1cccc(-n2nnnc2SCC(=O)N2CCCC2)c1	-3	-21	1.2	6	1.1	-11
O=C(NCN1CCN(c2ccccc2F)CC1)c1cccnc1	9	2	1	-1	0.7	34
C[n+]1cc[nH]c1SCC(=O)c1ccccc1	29	-9	1.1	2	0.3	72*
Cc1ccc(/C=C(\C#N)c2nc3ccccc3[nH]2)s1	-5	34	0.7	27	0.8	16
CN1CCN(c2nc3c(c(=O)n(C)c(=O)n3C)n2Cc2cccc3ccccc23)CC1	7	-9	1.1	3	0.9	11
O=c1[nH]c(=O)n(Cc2ccco2)c2c1C(C(F)(F)F)(C(F)(F)F)N=C(C1CCCCC1)N2	-4	3	1	-6	0.9	10
OC(c1ccc2c(c1)OCO2)c1nccc2ccccc12 (stereo not given)	-7	-74	1.7	1	0	95*
Cc1nc2ncnn2c(C)c1CCC(=O)NCCc1ccccc1	5	-55	1.6	14	1	2
CC(=O)N(Cc1ccc(F)cc1)C1=C(NCc2ccccc2)C(=O)c2ccccc2C1=O	-4	76*	0.2	27	0.3	73*
CCOc1ccccc1C1C(C#N)=C(N)Oc2cc(N)ccc21 (stereo not given)	-1	70*	0.3	10	0.2	76*
Cc1ccc(OCC(=O)N(C)CCc2ccccn2)cc1	-2	6	0.9	13	0.6	39
COCCCNC(=O)CN(Cc1ccc(Cl)cc1)S(C)(=O)=O	0	-2	1	6	0.4	58*
SMILES	PostGolgi yeast	CYP2C9 inh	CYP2C9 activ	PostGolgi ctrl	CYP2C19 act	CYP2C19 inh
CCOC(=O)C1CCCN(C(=O)CN2CCN(Cc3ccc(Cl)cc3)C2=O)C1 (stereo not given)	-2	10	0.9	28	1	3
CC(Oc1ccc(Cl)cc1Cl)C(=O)NCCCN(C)C (stereo not given)	-4	-4	1	17	0.9	8
Fc1ccc(NCc2cccnc2)cc1	-4	17	0.8	9	0.4	58*
Cc1ccc2cc(CCNC(=O)c3ccc(Br)o3)c(=O)[nH]c2c1	21	37	0.6	101*	0.5	54*
Cc1cc(C)cc(SCc2noc(C(=O)NC(C)C)c2C(=O)O)c1	-3	70*	0.3	-1	0.8	16
CS(=O)(=O)N(Cc1ccc(C(=O)NCc2ccco2)cc1)c1ccccc1	-1	44	0.6	-9	1	0
C/C(=C\C#N)n1nc(C)cc1N	-16	-2	1	19	1	-3
CCOc1ccc(/C(O)=C2/C(=O)C(=O)N(CCOCCO)C2c2cccnc2)cc1 (stereo not given)	11	-1	1	8	1	5
COC(=O)c1ccc(/C=C/C(=O)c2ccc(OC)cc2)cc1	1	91*	0.1	8	0.5	53*
Cc1cccc(OCC(=O)Nc2nc3ccc([N+](=O)[O-])cc3s2)c1C	12	-34	1.3	5	1.1	-10
O=C(CCCNS(=O)(=O)c1cccs1)N1CCc2ccccc2C1	8	-62	1.6	1	0.4	55*
COC(=O)C1=C(C)Nc2ccc(C)cc2S1	-5	50	0.5	14	0.4	62*
O=C(O)C1C2C=CC3(CN(Cc4ccncc4)C(=O)C13)O2 (stereo not given)	-2	.	.	0	.	.
CC1(C)CC(NC(=O)c2cccc3ccccc23)CC(C)(C)N1	1	14	0.9	-4	1.1	-9
O=C(CNC(=O)c1cc2ccccc2o1)NCc1cccs1	4	.	.	8	.	.
CCOC(=O)C1CCN(C(=O)COC(=O)COc2ccccc2OC)CC1	-11	-22	1.2	3	1	5
Nc1nc(NC(=O)c2cccnc2)nn1-c1ccccc1	1	3	1	3	0.9	13
Cc1occc1C(=O)OCC(=O)Nc1ccc(F)cc1	-9	32	0.7	9	0.1	86*
CC(C)(C)n1nnnc1C(c1ccccc1F)N(Cc1ccco1)CC1CCCO1 (stereo not given)	-3	71*	0.3	16	0.7	30
Cc1cc(C)cc(-n2nnnc2-c2cn(C)nc2C(F)(F)F)c1	3	20	0.8	6	0.3	75*
O=C(CSc1nnnn1C1CCCCC1)NCc1ccccc1	-3	62*	0.4	8	0.4	62*
Cc1nn(Cc2ccc(Br)cc2)c(C)c1NC(=O)c1nn(C)cc1Cl	-10	61*	0.4	5	0.6	43
CCOc1ccccc1N(CC(=O)OC)S(=O)(=O)c1ccccc1	1	71*	0.3	1	0.5	51*
